Laboratory results from PubChem BioAssay AID463173 (ICCB-Longwood Screening Facility, Harvard Medical School, 2010).
Screen size: about 52,000 compounds; about 4,300 (8.3%) were called active. The sample holds actives, similar compounds and a random draw of the others, so the mix is not that of the screen. Unmarked numbers belong to inactive results. Cut-off read from the data, not from the text of the source: active = survival mostly below about 52% (no sharp cut-off); inactive = mostly above about 56%.

Tested on: DeltatarO mutant
Test: S. aureus survival, RN4220 and DeltatarO strains – OD600, teichoic acid synthesis inhibitors, primary screen (AID 463173)
Conditions: S. aureus RN4220 wild type/DeltatarO growth, OD600, 18 h, hits give low values, screened at 18.75 µg/mL (by protocol)

Compound	survival
COc1ccc(-c2c3c(=O)n(C)c(=O)n(C)c3c3n2-c2ccccc2NC3c2ccc(OC)cc2)cc1 (configuration not stated)	74%
Cc1ccc(N2C(=O)c3n[nH]c(C)c3C2c2ccc(Cl)cc2)cc1 (configuration not stated)	6% (active)
COc1cccc(N2CCN(c3ncnc4c3nc3n4CCCCC3)CC2)c1	20% (active)
Cc1ccn2c(Nc3ccccc3C)c(-c3ccncc3)nc2c1	85%
CCCCN(CCCNC(=O)CN1N=C(c2ccccc2)CCC1=O)c1ccccc1	88%
O=C(CCS(=O)(=O)c1cc(Br)cc2c1N(C(=O)C1CC1)CC2)NCc1ccccc1Cl	100%
Cc1cc(-c2ccc(C)c(S(=O)(=O)N(C(C)C)C3CCCCC3)c2)on1	88%
CC(C)c1ccc(Nc2c(-c3ccccn3)nc3ccccn23)cc1	-4% (active)
COCCCNC(=O)c1ccc(Cn2c(=O)c3ccccc3n(Cc3c(C)cc(C)cc3C)c2=O)cc1	107%
CCOC(=O)c1c(NC(=O)c2cc(-c3ccc(OC)c(OC)c3)on2)sc2c1CCCC2	52%
COc1cc(NC(=O)Cn2c(=O)n(Cc3ccccc3)c(=O)c3oc4ccccc4c32)cc(OC)c1	85%
CCc1nccn1S(=O)(=O)c1cc(Br)ccc1Br	43% (active)
CCC(OC(=O)CN1C(=O)c2ccccc2C1=O)C(=O)NC1CCCC1 (configuration not stated)	83%
CCN(C(=O)c1cccs1)c1nnc(-c2cccc(C)c2)s1	93%
O=C(CSC1=NC(=O)C(c2ccccc2)C(=O)N1)Nc1nncs1 (configuration not stated)	70%
O=C(CSc1cn(CCNC(=O)c2c(F)cccc2F)c2ccccc12)Nc1ccccc1F	55%
COc1ccc(CCNC(=O)c2ccc3c(c2)CCN3S(=O)(=O)c2ccc(C)cc2)cc1	43% (active)
O=C(COc1ccc(S(=O)(=O)NC2CCCCC2)cc1Cl)NCc1ccccn1	104%
C=CCc1ccccc1OCc1nc2ccccc2n1CC	49%
CN(c1ccc(O)cc1)c1nc(-c2cccs2)cs1	1% (active)
Cc1ccc(CCNC(=O)c2ccc(CS(=O)(=O)Cc3ccccc3F)o2)cc1	72%
CCN(CC)C(=O)C1CCN(Cc2ccccc2F)CC1	99%

Compound	survival
COc1cc2oc(=O)c(CC(=O)NCc3ccc(OC)c(OC)c3)c(C)c2cc1Cl	71%
COc1ccc2c(CNCc3cccs3)c(C(=O)O)n(Cc3ccc(C)cc3)c2c1	77%
Cc1cccc(NC(=O)CSc2cn(CC(=O)N3CCCC3)c3ccccc23)c1C	99%
CCN(CCCNC(=O)c1cc2cc3ccc(OC)cc3nc2s1)c1ccccc1	97%
COc1cccc(NC(=O)c2oc3ccccc3c2NC(=O)COc2ccccc2C)c1	122%
CC(=O)Nc1ccc(-c2cn(CC(=O)NN)cn2)cc1	111%
Cc1ccc(-c2ccc(CCC(=O)O)n2-c2ccc(C)c(Cl)c2)cc1	42%
COc1cc(OC)c(OC)cc1CNCCSc1nnnn1-c1ccccc1	61%
CCCN(C(=O)c1cc2c(=O)oc3ccccc3c2s1)c1ccccc1C	54%
CCC(=O)/C=C1/Sc2ccc(C)cc2N1CC	97%
O=C(Nc1ccc(C(=O)OCc2cc(=O)n3c4c(sc3n2)CCCC4)cc1)c1ccccc1	25% (active)
COc1cccc(C2C(C(N)=O)=C(C)Nc3ncnn32)c1 (configuration not stated)	71%
CC(Oc1ccc(Br)cc1)C(=O)N(Cc1nc(-c2ccccc2)no1)C(C)C (configuration not stated)	97%
CCOC(=O)c1ccc(NC(=O)c2c(-c3c(F)cccc3Cl)noc2C)cc1	59%
CCCCN(CCCC)CCNC(=O)Cn1nc(CC)n2c(cc3sc(C)cc32)c1=O	85%
CC(=O)c1ccc(NC(=O)/C=C/c2ccc(C)o2)cc1	48%
Cc1ccc(CN2CCCN(Cc3c(C)cc(C)cc3C)S2(=O)=O)cc1	91%
CN(C)c1ccc(C(CNC(=O)c2ccccc2Cl)N2CCc3ccccc32)cc1 (configuration not stated)	37% (active)
Cc1ccc(CNc2nc3ccccc3c3nc(-c4cccc(C)c4)nn23)cc1	18% (active)
O=C(Nc1c(C(=O)Nc2ccccc2F)oc2ccccc12)c1cc2ccccc2o1	37% (active)
CCN(C(=O)CSc1nc(-c2ccc(C(C)C)cc2)no1)c1cccc(C)c1	84%
Cc1ccc(CNC(=O)C(NS(=O)(=O)c2cccs2)C(C)C)cc1 (configuration not stated)	61%

Compound	survival
COC(=O)CCN(C(=O)c1c(C)oc2ncnc(N3CCOCC3)c12)c1ccccc1	8% (active)
CCOC(=O)c1ccc(-c2ccc(/C=C(\C#N)c3nc4ccc(C)cc4[nH]3)o2)cc1	32% (active)
Cc1ccc(Cl)cc1-n1nnc(-c2nc(-c3ccc4c(c3)OCO4)no2)c1C	122%
O=C(Nc1nc2n(n1)C(c1ccc(F)cc1)C=C(c1ccccc1)N2)c1cccc([N+](=O)[O-])c1 (configuration not stated)	99%
O=C(Nc1ccc(-c2nc3cc(Cl)ccc3o2)cc1)c1cc2ccccc2o1	52%
COc1ccc(NC(=O)C2CCN(S(=O)(=O)c3ccc4[nH]c5c(c4c3)CCCCC5)CC2)cc1	113%
Cc1cc(O)c(CN2CCN(c3ccc(F)cc3)CC2)c2oc(=O)cc(C)c12	46%
CCOC(=O)C(=O)Nc1c(C(=O)Nc2cccc(F)c2)oc2ccccc12	97%
CC(=O)c1ccc(NC(=O)c2ccc(-c3ccc(Cl)cc3)o2)cc1	92%
O=C(CN1C(=O)COc2ccc(S(=O)(=O)N3CCCCC3)cc21)NCc1ccc(Cl)cc1	64%
Cc1ccc(S(=O)(=O)N2C(=O)CCC2C(=O)NCc2ccco2)cc1 (configuration not stated)	77%
CCc1nnc2c(NCc3cccc(OC)c3)nc3ccccc3n12	89%
CCOc1ccc(CCNC(=O)CCc2c(C)nc3cc(-c4ccccc4OC)nn3c2C)cc1	50% (active)
COc1ccc(-c2nnc(SCC(=O)Nc3cccc(C(F)(F)F)c3)nc2-c2ccc(OC)cc2)cc1	87%
CC1CCN(C(=O)c2c(NC(=O)c3ccccc3Cl)sc3c2CCC(C(C)(C)C)C3)CC1 (configuration not stated)	10% (active)
COc1ccc(NC(=O)c2cc(C3CC3)nc3c2c(C)nn3-c2ccccc2)cc1	53%
CSCCC(NS(=O)(=O)c1ccc2c(c1)oc(=O)n2C)C(=O)NCc1ccc(Cl)cc1 (configuration not stated)	92%
COc1ccc(N2CCN(C(=O)CN3C(=O)COc4ccc(S(=O)(=O)N5CCC(C)CC5)cc43)CC2)cc1	81%
Cn1c(=O)c2[nH]c(=S)[nH]c2n(C)c1=O	103%
Cc1ccc(-c2cnc(NCc3ccc(C(C)C)cc3)n2C)cc1	-4% (active)
CCOCCc1nnc(NC(=O)C(=O)c2cc(C)n(-c3ccc(Cl)cc3)c2C)s1	60%
CCOC(=O)c1ccc(NC(=O)c2c(NCc3ccc(OC)c(OC)c3OC)sc3c2CCC(C)C3)cc1 (configuration not stated)	123%

Compound	survival
COc1ccccc1N1CCN(C(=O)C2CCCN(S(=O)(=O)c3ccc4c(c3)CCCN4C(C)=O)C2)CC1 (configuration not stated)	88%
Cc1ccc(CNC(=O)c2cc(-c3ccc(C)c(C)c3)nc3ccccc23)cc1	74%
CCOc1ccc(CNC(=O)c2cnc3sc(N4CCCCCC4)nn3c2=O)cc1OC	83%
Cc1ccc(-c2cc(C(=O)Oc3ccccc3Cl)no2)cc1C	-1% (active)
Cc1ccccc1Nc1c(-c2c[nH]c3ccccc23)nc2cccc(C)n12	144%
O=C1CS/C(=N\N2CCOCC2)N1Cc1ccccc1	84%
Cc1nc(-n2nc(C)c(CCC(C)C)c2C)sc1C(=O)Nc1ccc(Br)cc1	50%
Cc1ccnc(NC(=O)c2c(C)oc3ncn(CC(C)C)c(=O)c23)c1	92%
Cc1ccc(Nc2c(-c3ccc(C)s3)nc3ccccn23)cc1	31% (active)
CCn1cc2nc(SCc3cccc(C(F)(F)F)c3)n(Cc3ccc(Cl)cc3)c(=O)c2n1	124%
CC1=C(C(=O)Nc2ccc(Cl)cc2)C(CC(C)C)n2nc(SCc3ccccc3C)nc2N1 (configuration not stated)	127%
Cc1ccc(CCNC(=O)c2ccc(CSCc3ccccc3Cl)o2)cc1	87%
Cc1ccc2c(=O)cc(C(=O)Nc3ccc(S(=O)(=O)N4CCCC(C)C4)cc3)oc2c1C (configuration not stated)	51% (active)
COC(=O)c1c(NC(=O)c2cccc(OC)c2)sc2c1CCC(C(C)(C)C)C2 (configuration not stated)	43% (active)
COC(=O)c1ccc(C2c3c(oc4ccccc4c3=O)C(=O)N2c2nc(C)c(C(=O)OC)s2)cc1 (configuration not stated)	71%
COc1ccccc1NC(=O)CN1C(=O)C(c2ccc(F)cc2)=NC12CCCCC2	72%
Cc1cccc(OCc2ccc(-c3nc(C#N)c(N4CCC(C(N)=O)CC4)o3)o2)c1	80%
CCOC(=O)c1sc2ncn(CC(=O)Nc3ccc(C)cc3Br)c(=O)c2c1C	66%
Cc1ccccc1Nc1nc(N)c(C(=O)c2ccccc2Cl)s1	92%
Clc1cccc(CSc2nnc(C3CCNCC3)o2)c1	104%
Cc1ccc2onc(CNC(=O)N3CCN(c4cccc(C)c4C)CC3)c2c1	48%
